Data: PubChem BioAssay (NCI)
This is part of a sample that, as a whole, favours compounds with a hit. Of some 83,000 tested, about 20% had one in any assay.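 Compound tested at a single concentration for 48 hours in 96-well plates; a percent growth value below 10 was scored as active.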 Values without a mark were called inactive. The source made the active and inactive calls.

How the values were obtained:
Experiment in all cases: NCI-60 one-dose screen, 48 h (100 = growth as untreated, 0 = no growth, -100 = all killed)
Settings in all cases: 10 µM unless noted
[1] = tested on: NCI-H23 lung
[2] = tested on: NCI-H226 lung
[3] = tested on: NCI-H322M lung
[4] = tested on: HOP-62 NSCLC
[5] = tested on: NCI-H460 lung
[6] = tested on: HOP-92 NSCLC
[7] = tested on: NCI-H522 lung
[8] = tested on: A549/ATCC NSCLC
[9] = tested on: 786-0 renal
[10] = tested on: COLO 205 colon
[11] = tested on: DU-145 prostate
[12] = tested on: K-562 leukemia
[13] = tested on: MALME-3M melanoma
[14] = tested on: MDA-MB-231 breast
[15] = tested on: RXF 393 renal
[16] = tested on: SF-268 CNS
[17] = tested on: SF-295 CNS
[18] = tested on: SF-539 CNS
[19] = tested on: UACC-257 melanoma
[20] = tested on: M14 melanoma

Row | SMILES | growth [1] | growth [2] | growth [3] | growth [4] | growth [5] | growth [6] | growth [7] | growth [8] | growth [9] | growth [10] | growth [11] | growth [12] | growth [13] | growth [14] | growth [15] | growth [16] | growth [17] | growth [18] | growth [19] | growth [20]
1 | CN1C(=O)C(=Cc2cn(Cc3ccccc3)c3ccccc23)C(=O)N(C)C1=O | 80.4% | -71% (active) | 72.3% | 73.6% | 0.11% (active) | 65.1% | 92.6% | 81.7% | 93.9% | 1.43% (active) | 103% | 51.1% | 91.3% | 75.5% | 56.9% | 95.4% | 34.7% | 86.2% | 27.9% | 92.6%
2 | O=[N+]([O-])c1cc([N+](=O)[O-])c(Nn2c3ccccc3c3ccccc32)c([N+](=O)[O-])c1 | -3.12% (active) | -1.91% (active) | 2.33% (active) | -11.8% (active) | 3.43% (active) | -28.1% (active) | -25.4% (active) | 4.97% (active) | 0.775% (active) | -65.2% (active) | 22.7% | 6.42% (active) | -16.2% (active) | -6.81% (active) | -4.31% (active) | 16.2% | -47.6% (active) | 8.26% (active) | -22.6% (active) | 1.91% (active)
3 | CCOC(=S)S[C@H]1C[C@@H]2[C@H](CC[C@]3(C)C(=O)CC[C@@H]23)[C@@]2(C)CCC(=O)C=C12 | 101% | 106% | 102% | 112% | 105% | 117% | 95.6% | 107% | 102% | 115% | 103% | 95.3% | 107% | 95.2% | 102% | 95.5% | 95.7% | 99.7% | 101% | 102%
4 | COC(=O)[C@@H](C)C[C@H](Cc1ccccc1)NC(=O)c1csc([C@@H](C[C@H](C(C)C)N(C)C(=O)[C@@H](NC(=O)[C@H]2CCCCN2C)C(C)C)OC(C)=O)n1 | 23.7% | 32.4% | 46.8% | 0.881% (active) | 2.4% (active) | -13.5% (active) | -31.7% (active) | 14% | 4.12% (active) | -69.9% (active) | 10.3% | 1.46% (active) | 51.5% | 1.38% (active) | 75.3% | 17.1% | -2.48% (active) | -23% (active) | 41.7% | -32.1% (active)
5 | Nc1ncnc2n[nH]nc12 | 72.7% | 72.3% | 42.3% | 40% | 95.1% | 77.3% | 34% | 73.4% | 56.2% | 70.5% | 57% | 59.6% | 55.1% | 74.9% | 75.8% | 81% | 53.5% | 86.8% | 58.1% | 39.8%
6 | COC(C(=O)[C@@H](O)[C@@H](C)O)[C@@H]1Cc2cc3cc(O[C@H]4C[C@@H](O[C@H]5C[C@@H](O)[C@H](O)C(C)O5)[C@H](O)C(C)O4)c(C)c(O)c3c(O)c2C(=O)[C@H]1O[C@H]1C[C@@H](O[C@H]2C[C@@H](O[C@H]3C[C@@H](O)[C@@H](O)C(C)O3)[C@@H](O)C(C)O2)[C@H](O)C(C)O1 (stereo not given in full) | -0.735% (active) | -22.2% (active) | 14% | -4.46% (active) | 7.75% (active) | 13.3% | -23.7% (active) | 2.42% (active) | -1.51% (active) | -43.3% (active) | 17.5% | 9.59% (active) | -38.7% (active) | 3.75% (active) | -60.5% (active) | 24.4% | 12.9% | 1.03% (active) | -38.6% (active) | 8.68% (active)
7 | CC(=O)OCc1cc[c]([Hg][Cl])o1 | 58.8% | 81.5% | 98.7% | 91.4% | 84.9% | 53.8% | -53.6% (active) | 73.9% | 24.5% | -1.94% (active) | 84.2% | 7.96% (active) | -39.7% (active) | 26% | -38.7% (active) | 22.5% | 78.1% | 44.2% | 53.5% | 13%
8 | Nc1c(F)cc(-c2nc3cc(F)ccc3[se]2)cc1F | 49.4% | -11.3% (active) | 70.8% | 58.9% | 14.5% | 74.8% | 84.8% | 46.5% | 104% | 13.4% | 99.8% | 85.8% | 101% | 54.6% | 105% | 91.4% | 87.8% | 96.3% | 101% | 90%
9 | Cn1cc(-c2csc(-c3cn(CCCCN4CCCCC4)c4ccccc34)n2)c2cccnc21 | 42.7% | 68.2% | 88.2% | 51.6% | -44.9% (active) | 46.3% | 48% | -47.1% (active) | -85.1% (active) | -73.7% (active) | 21% | -57.8% (active) | -66.9% (active) | -63.5% (active) | -84.5% (active) | 1.24% (active) | -18% (active) | -73.2% (active) | -67.3% (active) | -80.3% (active)
10 | CCCCCN(CCCCC)CC(O)c1cc(Cl)ccc1OC (stereo not given) | 37.6% | 65.2% | 62.2% | 4.36% (active) | 15.4% | -6.26% (active) | 21.4% | 42.2% | 24.7% | 13.3% | 40.1% | 14.8% | 66.9% | 18.8% | 30.7% | 42.3% | 23.9% | 53.2% | 47.4% | 23.1%
11 | CC[C@H](C)[C@H](NC(=O)C12C3C4C1C1C2C3C41NC)C(=O)N(C)[C@H](C[C@@H](OC(C)=O)c1nc(C(=O)N[C@@H](Cc2ccccc2)C[C@H](C)C(=O)OC)cs1)C(C)C (stereo not given in full) | 31.6% | 41.4% | 51.9% | 16.9% | 6.43% (active) | 34.1% | -4.71% (active) | 31.4% | 19.1% | -15.5% (active) | 7.38% (active) | 9.19% (active) | 50.1% | 29.1% | 39.4% | 30% | 19.4% | -5.82% (active) | 42.1% | -14.4% (active)
12 | CC[C@H](C)[C@H](NC(=O)NC(C)(C)C)C(=O)N(C)[C@H](C[C@@H](OC(C)=O)c1nc(C(=O)N[C@@H](Cc2ccccc2)C[C@H](C)C(=O)OC)cs1)C(C)C | 24.1% | 16.3% | 44.4% | 12.4% | 1.65% (active) | 17.3% | 14.4% | 19.1% | -7.51% (active) | -53.8% (active) | 1.97% (active) | 7.43% (active) | 48.8% | 13% | 32.6% | 21.8% | 12.2% | 2.57% (active) | 43.8% | 2.12% (active)
13 | CC[C@H](C)[C@H](NC(=O)[C@H]1CCCCN1C)C(=O)N(C)[C@H](C[C@@H](OC(C)=O)c1nc(C(=O)NC23CC(C(=O)OC)(C2)C3)cs1)C(C)C | 18.4% | 18.3% | 55.7% | 11.8% | 8.77% (active) | -1.71% (active) | -22.3% (active) | 9.09% (active) | 9.6% (active) | -46.8% (active) | -5.33% (active) | 5.87% (active) | 67.3% | 15% | 35.9% | 23.2% | 2.38% (active) | -22% (active) | 46.6% | 4.22% (active)
14 | c1cnc2[nH]cc(-c3csc(-c4cn(CCCCN5CCCCC5)c5ccccc45)n3)c2c1 | 95.2% | 95.3% | 87.4% | 82.4% | 76.3% | 48.3% | 98.5% | 83.6% | 80.7% | 6.47% (active) | 107% | 10.9% | 92.8% | 83.3% | 87.3% | 86.1% | 94.8% | 86.5% | 112% | 50.2%
15 | O=[N+]([O-])c1cc(I)cc([N+](=O)[O-])c1 | 95.9% | 115% | 111% | 133% | 111% | 131% | 85.5% | 99.5% | 112% | 111% | 105% | 97.9% | 101% | 95.7% | 111% | 94.2% | 110% | 101% | 98% | 98.8%
